Records with an inconclusive call do not appear. Active and inactive are the calls of the source. Calls follow the shape of the dose curve; as a rule, active = well fitted cell-killing curve with a large enough effect; inconclusive = small, poorly fitted or top-dose-only effect; inactive = flat fitted curve, though single readings scatter.

A short description of the test: HBEC Cell Viability Secondary Assay for qHTS Assay for Epigenetic Modulators. To be noted: HBEC normal bronchial cells viability, ATP luminescence, 72 h; series mostly up to 46.1 µM. The text has this: NIH Molecular Libraries Screening Centers Network [MLSCN] NIH Chemical Genomics Center [NCGC] MLSCN Grant: 1 X01 MH079860-01 Assay Provider: Elisabeth D. Martinez, University of Texas SW Medical Center NCGC Assay Overview: This secondary assay characterizes selected actives identified in the qHTS of the Locus Derepression (LDR) assay (PubChem AID 1865). The LDR assay detects the derepression of a GFP reporter that is stably integrated in a region of the genome of murine c127i mammary cells that is presumably silenced. Compounds that cause derepression of the locus to express GFP are identified by enumerating GFP positive cells using a laser-scanning microplate cytometer. Selected LDR actives were assayed for killing of HBEC, a patient-derived normal bronchial epithelial line matched to HCC4017 (Pubchem AID XXX), a nonsmall cell lung carcinoma line from the same patient. The HBEC line assays the cytoxicity of test compounds on normal lung cells. Cell viability was measured using a luminescence-based detection reagent that measures cellular ATP levels.
NCGC Assay Protocol Summary HBEC cells were seeded at 125 cells/5 uL/well in white, solid bottom, 1536 well plates (Greiner). After 16-hour incubation at 37deg C and 5% CO2, 23 nL of compound were transferred into the assay plate via a pin tool. Plates were incubated 72 hours at 37deg C and 5% CO2, then 3.5 uL/well CellTiter-Glo(R) (Promega) detection reagent was added, plates were incubated at ambient temperature for 10 minutes and luminescence was measured by a ViewLux (Perkin Elmer) reader. For further details, see Johnson, RL, Huang, W, Jadhav, A, Austin, CP, Inglese, J, Martinez, ED (2008). A quantitative high-throughput screen identifies potential epigenetic modulators of gene expression. Anal Biochem 375: 237-48. […]
On the technique in general: In qHTS, concentration-response curves come from the screen itself.
`CCc1nnc(NC(=O)c2cccc(C(=O)Nc3nnc(CC)s3)n2)s1`: the Potency was 0.705 µM (active).

Consider `CC1=NN(c2nc3ccccc3[nH]2)C(=O)C1Cc1ccccc1` (stereo unspecified), for which the Potency is 7.05 µM (active).

For the compound `COc1ccc(C(=O)/C=C/Sc2nc3ccccc3o2)cc1`, the Potency is 3.15 µM (active).

`COc1cccc(/C=N/Nc2nc(Nc3ccccc3)nc(-n3nc(C)cc3C)n2)c1O`: the Potency is 11.2 µM (active).

As for `COc1ccc2c(C)nc(Nc3nc(-c4ccccc4)cc(=O)[nH]3)nc2c1`, the Potency was 8.88 µM (active).

Regarding `CC1=C/C(=N\NC(=S)Nc2cccnc2)CC(C)(C)C1`, the Potency was 9.96 µM (active).

Turning to `COc1ccccc1OCC(=O)N/N=C/C=C/c1ccc([N+](=O)[O-])o1`, the Potency was 9.96 µM (active).

As to `CCOn1c(=O)c[n+]([O-])c2ccccc21`, the Potency entry is “inactive”.

In the case of `Cc1ccc(/C=[N+](\[O-])c2ccc(N(C)C)cc2)c2nsnc12`, the Potency was 9.96 µM (active).

For `CCCC(=O)N1CCN(c2ccc(NC(=O)c3ccc([N+](=O)[O-])o3)cc2Cl)CC1`, the Potency was 0.705 µM (active).

Regarding `C(=N\Nc1nc(-c2ccccn2)nc2ccccc12)/c1ccccc1`, the Potency was 3.15 µM (active).

On to `CCC(=O)N1CCN(c2ccc(NC(=O)c3ccc([N+](=O)[O-])o3)cc2Cl)CC1`, for which the Potency was 0.705 µM (active).

Turning to `Cc1ccc(C(C)C)c(OCc2ccc(C(=O)N/N=C/c3cccc(O)c3O)cc2)c1`, the Potency is 14.1 µM (active).

In the case of `O=C(NN1C(=O)c2ccccc2NC1c1ccc([N+](=O)[O-])o1)c1ccc([N+](=O)[O-])cc1` (stereo unspecified), the Potency is 3.97 µM (active).

With `CCCCOC(=O)Cn1c2ccc(OC)cc2c2nc3ccccc3nc21`, the Potency is 14.1 µM (active).

Consider `COc1nc(Nc2nc3ccccc3c(=O)[nH]2)nc2ccc(C)cc12`, for which the Potency was 3.15 µM (active).

In the case of `S=C(Nc1ccccc1)c1ccccn1`, the Potency result is “inactive”.

Take `O=C(CSc1cccc[n+]1[O-])c1ccccc1Br`: the Potency entry was “inactive”.

As to `CN(C)S(=O)(=O)c1cccc(NC(=S)N/N=C/c2ccco2)c1`, the Potency result was “inactive”.

For the compound `O=[N+]([O-])/C(C=Nc1ccccc1O)=C\Nc1ccccc1O`, the Potency was 28.1 µM (active).

`NC(=S)N/N=C/c1ncc(C(F)(F)F)cc1Cl`: the Potency is 6.28 µM (active).

Consider `COc1ccc(NC(=O)CSc2nc3c(oc4ccccc43)c(=O)n2Cc2ccco2)cc1Cl`, for which the Potency was 7.05 µM (active).

As for `O=C1C=C(Nc2ccc(Cl)cc2)C(=O)N1c1ccc(Cl)cc1`, the Potency result was “inactive”.

In the case of `COCCNC(=S)N/N=C(\C)c1ccccc1O`, the Potency result was “inactive”.

With `C/C=C/c1ccc(OCC(=O)OCC(=O)NC2CC2)c(OC)c1`, the Potency entry is “inactive”.

In the case of `CCOc1ccc(NC(=O)c2nc(S(=O)(=O)Cc3ccccc3F)ncc2Cl)cc1`, the Potency was 2.23 µM (active).

Take `COc1cccc(N2CCN(S(=O)(=O)c3ccc(-n4cnnn4)cc3)CC2)c1`: the Potency entry was “inactive”.

For the compound `N=c1n(CC(=O)c2ccc([N+](=O)[O-])cc2)c2ccccc2n1Cc1ccccc1Cl`, the Potency is 11.2 µM (active).

In the case of `CCN(CC)CCCNC(=O)CSc1c2c(nc3cc(Cl)ccc13)CCCC2`, the Potency is 19.9 µM (active).

On to `O=C(N/N=C/c1ccccn1)c1cc(-c2ccc(Cl)cc2)nc2ccccc12`, for which the Potency is 7.05 µM (active).

On to `COc1ccc2c(C)cc(SCC(=O)N(C)C3CCS(=O)(=O)C3)nc2c1` (stereo unspecified), for which the Potency result was “inactive”.

The values are drawn from PubChem BioAssay AID493066 (National Center for Advancing Translational Sciences (NCATS), 2011).
